In PubChem BioAssay (NCATS) one finds activation data, which are given here for 18 compounds.

Molecules are shown by their SMILES. Results filed as inconclusive are left out. A number with no mark means an inactive call. Calls come from the whole dose curve; as a rule, active = well fitted activation curve with a large enough effect; inconclusive = small, poorly fitted or top-dose-only effect; inactive = no such curve, though single readings can be large or run the other way.

The assay deals with Cellular tumor antigen p53 (Homo sapiens) (UniProt P04637). As to the kind of experiment: Primary qHTS for small molecule compounds that upregulate eGFP-tagged delta133p53alpha (in N-terminal) cells. (AID 2060322).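 Note: cells pre-induced with doxycycline then dosed without doxycycline; series mostly up to about 56 µM; 0% = DMSO vehicle and 100% = reference activator; nearly all actives have a fitted effect of over 75% in size.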 To be noted: NCI-H358 eGFP-delta133p53alpha fluorescence, 24 h; activation: active compounds read high. The essentials: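 NCI-H358 cells pre-induced 24 h with 10 ng/ml doxycycline for eGFP-delta133p53alpha, plated dox-free and exposed 24 h at 37C to titrated compounds. Fixed, Hoechst-stained; gated GFP peak intensity by laser scanning cytometry, normalized to DMSO (0%) and 57.5 uM 5-azacytidine (100%).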
Chain of Cellular tumor antigen p53 (Homo sapiens) (P04637 whole entry, looked up): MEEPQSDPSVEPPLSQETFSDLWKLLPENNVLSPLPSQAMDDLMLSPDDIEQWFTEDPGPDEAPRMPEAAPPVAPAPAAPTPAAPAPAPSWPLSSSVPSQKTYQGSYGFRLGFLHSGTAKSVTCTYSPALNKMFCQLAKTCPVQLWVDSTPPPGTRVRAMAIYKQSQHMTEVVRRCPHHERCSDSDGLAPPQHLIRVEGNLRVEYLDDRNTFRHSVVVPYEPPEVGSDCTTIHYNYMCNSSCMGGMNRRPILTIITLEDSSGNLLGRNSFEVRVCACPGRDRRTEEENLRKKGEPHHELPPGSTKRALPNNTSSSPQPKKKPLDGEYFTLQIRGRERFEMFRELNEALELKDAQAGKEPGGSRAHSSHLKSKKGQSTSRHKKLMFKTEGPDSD
(Quantitative high-throughput screening tests each substance at several concentrations.)
`COc1ccccc1OC(=O)Oc1ccccc1OC`: the activation is 6.69%. Then `O=C(Nc1ccc(C(=O)O)c(O)c1)c1ccccc1`, with -30.1%; and `CCCCCN=C(N)NN=Cc1c[nH]c2ccc(OC)cc12`, with 31%; and `O=C(O)COC(=O)Cc1ccccc1Nc1c(Cl)cccc1Cl`, with 5.08%. For `O=C(c1cccc(Br)c1)N1CCC(N2CCCC2)CC1`, the activation was -15.6%. Under `CC(C)OP(=O)(CP(=O)(OC(C)C)OC(C)C)OC(C)C` stands -4.18%; under `CN1CCN(CCCN2c3ccccc3Sc3ccc(S(=O)(=O)N(C)C)cc32)CC1`, 6.69%; under `O=C(O)Cc1ccc(-c2ccccc2)cc1`, -6.21%.

Take `CN1CCCC(CC2c3ccccc3Sc3ccccc32)C1` (stereo not drawn): the activation was 14.2%.

Turning to `Cc1nc2n(c(=O)c1CCN1CCC(C(=O)c3ccc(F)cc3)CC1)CCS2`, the activation was 23.2%.

In the case of `O=C(NCC(=O)N1CCCCC1)Nc1ccc2nnsc2c1`, the activation was -6.7%. On to `Oc1c(I)cc(I)c2cccnc12`, for which the activation was -5.86%. Under `CCCCC(CC)COC(=O)c1ccccc1O` (stereo not drawn) stands -22.6%; under `NS(=O)(=O)Cc1noc2ccccc12`, 10.9%. With `CCS(=O)(=O)c1ccc(OC)c(C(=O)OC)c1`, the activation was 19.8%. Under `CCc1cc(C(C)=NOCc2ccc(C3CCCCC3)c(C(F)(F)F)c2)ccc1CN1CC(C(=O)O)C1` stands 10.9%. Turning to `CCCCOc1ccc(OCCCN2CCOCC2)cc1`, the activation is 22.6%.

For `O=C1c2ccccc2C(=O)C1c1ccc(Br)cc1`, the activation was -22%.
